Key:
Conditions in all cases: concentration: 1 μM,replicates: in singlicate; n = 1
[1] = tested on: RPS6KA4(Kin.Dom.1-N-terminal)
[2] = tested on: RPS6KA4(Kin.Dom.2-C-terminal)
[3] = tested on: RPS6KA5(Kin.Dom.1-N-terminal)
[4] = tested on: RPS6KA5(Kin.Dom.2-C-terminal)
[5] = tested on: T1, RSK1(Kin.Dom.1-N-terminal)
T1 construct: gene RPS6KA1

[6] = tested on: T2, RSK1(Kin.Dom.2-C-terminal)
T2 construct: gene RPS6KA1

[7] = tested on: T3, RSK2(Kin.Dom.1-N-terminal)
T3 construct: gene RPS6KA3

[8] = tested on: T4, RSK2(Kin.Dom.2-C-terminal)
T4 construct: gene RPS6KA3

[9] = tested on: T5, RSK3(Kin.Dom.1-N-terminal)
T5 construct: gene RPS6KA2

[10] = tested on: T6, RSK3(Kin.Dom.2-C-terminal)
T6 construct: gene RPS6KA2

[11] = tested on: T7, RSK4(Kin.Dom.1-N-terminal)
T7 construct: gene RPS6KA6

[12] = tested on: T8, RSK4(Kin.Dom.2-C-terminal)
T8 construct: gene RPS6KA6

S6K1 = tested on: S6K1
SBK1 = tested on: SBK1
SGK2 = tested on: SGK2
SGK3 = tested on: SGK3
SGK = tested on: SGK
SIK2 = tested on: SIK2
SIK = tested on: SIK
SLK = tested on: SLK
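Also: KINOMEscan kinase panel screen.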

## CC(=O)Nc1nc2cnc(Nc3cc(NC(=O)c4cccc(CC(C)(C)C#N)c4)ccc3C)nc2s1
[1]
  %Inh: 0%
[2]
  %Inh: 2%
[3]
  %Inh: 13%
[4]
  %Inh: 0%
[5]
  %Inh: 5%
[6]
  %Inh: 0%
[7]
  %Inh: 0%
[8]
  %Inh: 26%
[9]
  %Inh: 0%
[10]
  %Inh: 0%
[11]
  %Inh: 25%
[12]
  %Inh: 0%
S6K1
  %Inh: 0%
SBK1
  %Inh: 52%
SGK2
  %Inh: 0%
SGK3
  %Inh: 0%
SGK
  %Inh: 4%
SIK2
  %Inh: 0%
SIK
  %Inh: 24%
SLK
  %Inh: 1%

## O=C(Nc1cccc(Oc2ccc3nccn3n2)c1)Nc1cccc(C(F)(F)F)c1
[1]
  %Inh: 24%
[2]
  %Inh: 0%
[3]
  %Inh: 0%
[4]
  %Inh: 0%
[5]
  %Inh: 0%
[6]
  %Inh: 9%
[7]
  %Inh: 8%
[8]
  %Inh: 25%
[9]
  %Inh: 0%
[10]
  %Inh: 0%
[11]
  %Inh: 0%
[12]
  %Inh: 0%
S6K1
  %Inh: 0%
SBK1
  %Inh: 0%
SGK2
  %Inh: 8%
SGK3
  %Inh: 8%
SGK
  %Inh: 0%
SIK2
  %Inh: 16%
SIK
  %Inh: 17%
SLK
  %Inh: 0%

## FC(F)(F)c1cc(Br)cc(Nc2nccc(-c3cnn4ncccc34)n2)c1 [GW810578]
[1]
  %Inh: 0%
[2]
  %Inh: 0%
[3]
  %Inh: 0%
[4]
  %Inh: 0%
[5]
  %Inh: 0%
[6]
  %Inh: 0%
[7]
  %Inh: 17%
[8]
  %Inh: 0%
[9]
  %Inh: 3%
[10]
  %Inh: 9%
[11]
  %Inh: 13%
[12]
  %Inh: 0%
S6K1
  %Inh: 4%
SBK1
  %Inh: 0%
SGK2
  %Inh: 0%
SGK3
  %Inh: 17%
SGK
  %Inh: 2%
SIK2
  %Inh: 0%
SIK
  %Inh: 14%
SLK
  %Inh: 13%

## CC(=O)c1c(-c2ccncc2)[nH]c(-c2ccncc2)c1C [GW493036]
[1]
  %Inh: 34%
[2]
  %Inh: 0%
[3]
  %Inh: 0%
[4]
  %Inh: 61%
[5]
  %Inh: 26%
[6]
  %Inh: 0%
[7]
  %Inh: 0%
[8]
  %Inh: 0%
[9]
  %Inh: 0%
[10]
  %Inh: 7%
[11]
  %Inh: 0%
[12]
  %Inh: 4%
S6K1
  %Inh: 6%
SBK1
  %Inh: 10%
SGK2
  %Inh: 11%
SGK3
  %Inh: 9%
SGK
  %Inh: 0%
SIK2
  %Inh: 0%
SIK
  %Inh: 0%
SLK
  %Inh: 0%

## CS(=O)(=O)Nc1ccc(-c2ccnc3[nH]ccc23)cc1 [GSK993273]
[1]
  %Inh: 0%
[2]
  %Inh: 94.1%
[3]
  %Inh: 0%
[4]
  %Inh: 86%
[5]
  %Inh: 17%
[6]
  %Inh: 55%
[7]
  %Inh: 35%
[8]
  %Inh: 29%
[9]
  %Inh: 19%
[10]
  %Inh: 54%
[11]
  %Inh: 27%
[12]
  %Inh: 60%
S6K1
  %Inh: 37%
SBK1
  %Inh: 55%
SGK2
  %Inh: 13%
SGK3
  %Inh: 12%
SGK
  %Inh: 24%
SIK2
  %Inh: 39%
SIK
  %Inh: 9%
SLK
  %Inh: 49%

## Cl.Cl.NC[C@H](CC1CCCCC1)NC(=O)c1ccc(-c2ccnc3[nH]ccc23)s1 [GSK1581428]
[1]
  %Inh: 82%
[2]
  %Inh: 79%
[3]
  %Inh: 84%
[4]
  %Inh: 67%
[5]
  %Inh: 23%
[6]
  %Inh: 12%
[7]
  %Inh: 83%
[8]
  %Inh: 0%
[9]
  %Inh: 57%
[10]
  %Inh: 21%
[11]
  %Inh: 84%
[12]
  %Inh: 12%
S6K1
  %Inh: 93%
SBK1
  %Inh: 88%
SGK2
  %Inh: 79%
SGK3
  %Inh: 92.9%
SGK
  %Inh: 80%
SIK2
  %Inh: 16%
SIK
  %Inh: 11%
SLK
  %Inh: 75%

## CN1CCN(CCCNc2nccc(-c3c(-c4ccc(F)cc4)nn4cc(C(N)=O)ccc34)n2)CC1 [GW622475]
[1]
  %Inh: 13%
[2]
  %Inh: 0%
[3]
  %Inh: 19%
[4]
  %Inh: 14%
[5]
  %Inh: 28%
[6]
  %Inh: 63%
[7]
  %Inh: 0%
[8]
  %Inh: 100%
[9]
  %Inh: 12%
[10]
  %Inh: 14%
[11]
  %Inh: 0%
[12]
  %Inh: 91.6%
S6K1
  %Inh: 8%
SBK1
  %Inh: 23%
SGK2
  %Inh: 0%
SGK3
  %Inh: 8%
SGK
  %Inh: 0%
SIK2
  %Inh: 9%
SIK
  %Inh: 7%
SLK
  %Inh: 63%

## Cc1ccc(Nc2ccnc(Nc3ccc4c(c3)CS(=O)(=O)C4)n2)cc1O.Cl [GW579362]
[1]
  %Inh: 15%
[2]
  %Inh: 0%
[3]
  %Inh: 0%
[4]
  %Inh: 18%
[5]
  %Inh: 20%
[6]
  %Inh: 7%
[7]
  %Inh: 0%
[8]
  %Inh: 55%
[9]
  %Inh: 47%
[10]
  %Inh: 11%
[11]
  %Inh: 0%
[12]
  %Inh: 35%
S6K1
  %Inh: 1%
SBK1
  %Inh: 55%
SGK2
  %Inh: 0%
SGK3
  %Inh: 9%
SGK
  %Inh: 0%
SIK2
  %Inh: 60%
SIK
  %Inh: 58%
SLK
  %Inh: 99.2%

## CC(C)S(=O)(=O)N1CCN(Cc2ccc3c(c2)nc(NC(=O)c2ccsc2)n3C[C@H](O)c2ccccc2)CC1 [GW635815]
[1]
  %Inh: 29%
[2]
  %Inh: 0%
[3]
  %Inh: 12%
[4]
  %Inh: 0%
[5]
  %Inh: 96.1%
[6]
  %Inh: 0%
[7]
  %Inh: 91.8%
[8]
  %Inh: 6%
[9]
  %Inh: 93.5%
[10]
  %Inh: 24%
[11]
  %Inh: 54%
[12]
  %Inh: 9%
S6K1
  %Inh: 13%
SBK1
  %Inh: 59%
SGK2
  %Inh: 0%
SGK3
  %Inh: 3%
SGK
  %Inh: 0%
SIK2
  %Inh: 19%
SIK
  %Inh: 0%
SLK
  %Inh: 33%

## COC(=O)Nc1nc2cc(Oc3ccc(NC(=O)Nc4cc(C(F)(F)F)ccc4Cl)cc3)ccc2[nH]1.Cl [GW697465]
[1]
  %Inh: 0%
[2]
  %Inh: 0%
[3]
  %Inh: 14%
[4]
  %Inh: 0%
[5]
  %Inh: 0%
[6]
  %Inh: 0%
[7]
  %Inh: 0%
[8]
  %Inh: 10%
[9]
  %Inh: 21%
[10]
  %Inh: 13%
[11]
  %Inh: 0%
[12]
  %Inh: 25%
S6K1
  %Inh: 23%
SBK1
  %Inh: 1%
SGK2
  %Inh: 0%
SGK3
  %Inh: 0%
SGK
  %Inh: 2%
SIK2
  %Inh: 0%
SIK
  %Inh: 0%
SLK
  %Inh: 63%

## CSc1nccc(-c2c(-c3ccc(F)cc3)ncn2CCCN2CCOCC2)n1.Cl [SB-217146]
[1]
  %Inh: 27%
[2]
  %Inh: 0%
[3]
  %Inh: 0%
[4]
  %Inh: 4%
[5]
  %Inh: 3%
[6]
  %Inh: 17%
[7]
  %Inh: 46%
[8]
  %Inh: 0%
[9]
  %Inh: 0%
[10]
  %Inh: 18%
[11]
  %Inh: 18%
[12]
  %Inh: 21%
S6K1
  %Inh: 17%
SBK1
  %Inh: 6%
SGK2
  %Inh: 0%
SGK3
  %Inh: 13%
SGK
  %Inh: 10%
SIK2
  %Inh: 0%
SIK
  %Inh: 0%
SLK
  %Inh: 0%

Source: paper PMC5540273 (PLoS ONE, 2017)
